Reference: PubChem BioAssay AID1477 (National Center for Advancing Translational Sciences (NCATS), 2009)
Hit rate of the full screen: of about 230,000 compounds, fewer than 10 were called active. Inconclusive results (about 3%) are left out. Calls come from the whole dose curve; as a rule, active = well fitted curve in the direction sought with a large enough effect; inconclusive = small, poorly fitted or top-dose-only effect, or effect the other way, or another doubt; inactive = no such curve, though single readings can be large or run the other way. Not all results are given here. Bridge positions count the residues as written; N and C are the ends. Peptide text beside a SMILES is read from it.

The compounds below were run against Runt-related transcription factor 1 (Homo sapiens) + Core-binding factor subunit beta (Homo sapiens) (UniProt Q01196+Q13951) (assay: qHTS Assay for Compounds Blocking the Interaction Between CBF-beta and RUNX1 for the Treatment of Acute Myeloid Leukemia). Conditions: AlphaScreen CBFb-His/RUNX1-biotin binding, biochemical; series mostly up to 59.8 µM; activity, negative = inhibition: at the top concentration.
How it was run: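 Interaction loss through any mechanism counts as activity. Pre-formed complex of His-CBF-beta and biotin-RUNX1 (30 nM apiece) is incubated with compound 15 min, then with 50 ng nickel and 50 ng streptavidin beads for 90 min before AlphaScreen detection.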
Note: % of control where 0% means no effect.

Chain of Runt-related transcription factor 1 (Homo sapiens) + Core-binding factor subunit beta (Homo sapiens) (Q01196 whole entry, looked up): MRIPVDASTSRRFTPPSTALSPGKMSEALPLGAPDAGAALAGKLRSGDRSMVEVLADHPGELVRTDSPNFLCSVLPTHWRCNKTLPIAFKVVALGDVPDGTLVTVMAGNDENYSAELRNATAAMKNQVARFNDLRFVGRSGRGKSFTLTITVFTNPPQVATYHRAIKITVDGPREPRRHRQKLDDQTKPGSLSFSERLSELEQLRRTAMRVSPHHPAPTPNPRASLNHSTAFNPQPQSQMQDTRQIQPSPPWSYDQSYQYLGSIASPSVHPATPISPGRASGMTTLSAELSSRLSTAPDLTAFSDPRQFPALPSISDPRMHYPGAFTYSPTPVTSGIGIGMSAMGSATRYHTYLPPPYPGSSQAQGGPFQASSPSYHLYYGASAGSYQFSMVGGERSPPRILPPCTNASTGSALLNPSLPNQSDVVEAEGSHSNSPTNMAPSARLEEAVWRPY
Chain of Runt-related transcription factor 1 (Homo sapiens) + Core-binding factor subunit beta (Homo sapiens) (Q13951 whole entry, looked up): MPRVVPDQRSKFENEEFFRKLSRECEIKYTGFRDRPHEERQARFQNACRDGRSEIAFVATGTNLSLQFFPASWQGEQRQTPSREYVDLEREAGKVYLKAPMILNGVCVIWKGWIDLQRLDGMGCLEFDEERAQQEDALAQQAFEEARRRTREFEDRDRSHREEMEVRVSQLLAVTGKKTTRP

activity, negative = inhibition, inactive:
O=C(CC1NCCc2ccccc21)Nc1cccc(Cl)c1 (stereo not drawn) -6.51%
CCOC(=O)c1ccccc1N1C(=O)C2Sc3[nH]c(=O)sc3C(/C=C/c3ccccc3)C2C1=O (stereo not drawn) -3.6%
CCOC(=O)c1cc2c(=O)[nH]c(C(Cl)(Cl)Cl)nc2o1 7%
C[C@@H](O)[C@@H]1NC(=O)[C@H](CCCCN)NC(=O)[C@H](Cc2c[nH]c3ccccc23)NC(=O)[C@H](Cc2ccccc2)NC(=O)[C@H](Cc2ccccc2)NC(=O)[C@H](CC(N)=O)NC(=O)[C@H](CCCCN)NC(=O)[C@@H](NC(=O)[C@@H]2CCCN2)CSSC[C@@H](C(=O)N[C@@H](CCCCN)C(=O)O)NC(=O)[C@H](CO)NC(=O)[C@H](CO)NC(=O)[C@H](Cc2ccccc2)NC1=O (H-PCKNFFWKTFSSCK-OH; disulfide 2-13) 10.5%
O=C1C2C(c3ccccc3)CC=CC2C(c2ccoc2)N1Cc1ccccc1 (stereo not drawn) 14.2%
COCCCn1c(SCc2cccc(OC)c2)nc2cc(OC)c(OC)cc2c1=N -7.59%
C=C1/C(=C\C=C2\CCCC3(C)C2CCC3C(C)/C=C/C(O)C2CC2)CC(O)CC1O (stereo not drawn) 13.2%
CCOC(=O)C(C)Oc1cccc2c(=O)n(CC(=O)NCCc3ccc(OC)c(OC)c3)ccc12 (stereo not drawn) 2.24% [at 2.36 µM]
COc1ccc(C(=O)C2CCCN(Cc3cccn3-c3ccccn3)C2)c(C)c1 (stereo not drawn) -4.12%
ONC(=Nc1ccc(Cl)cc1)c1ccccc1Cl 16.1%
COc1cc(CN2CCN(Cc3ccc(C)cc3)CC2)c([N+](=O)[O-])cc1OC -8.19%
C=C/C1=C/Cc2ccccc2[C@H](C[N+](=O)[O-])C(C(=O)OC)(C(=O)OC)C1 -6.91%
COC(=O)c1c(NC(=O)CN2C(=O)NC(CCc3ccccc3)C2=O)sc2c1CCCCC2 (stereo not drawn) -2.03%
CC(C)(C)NCCCOc1ccc(Cl)cc1C(C)(C)C -23.8%
CCCNC(=O)OC[C@H]1O[C@H](CCO/N=C/[C@@H](NS(=O)(=O)c2ccc(C)cc2)[C@H](C)/C=C/CC(=O)OC)C=C[C@@H]1Oc1ccc(OC)cc1 -0.295% [at 2.36 µM]
C/C=C/c1ccc(OCCCCN2CCC(C)CC2)c(OC)c1 5.81%
Cc1cccc(N2CCC(NCc3c(C(=O)N4CCCCC4)nc4c(C)cccn34)CC2)c1 5.52%
CC1(C)CC(CNCCC(c2ccc(F)cc2)c2ccco2)CCO1 (stereo not drawn) 18%
Fc1ccc(Cl)cc1-c1nc(Nc2ccncc2)c2nccnc2n1 14.3%
CCOc1ccc2sc(NS(=O)(=O)c3ccc(N)cc3)nc2c1 5.42%
CCc1ccc(CN(C)C(=O)CCc2nnc(-c3ccc(-c4ccccc4)cc3)o2)nc1 0.367%
CCOC(=O)C1(CCOc2ccccc2)CCN(C(=O)c2cncs2)CC1 15.7%
COc1ccc(C(CC(=O)N2CCN(c3ccccc3)CC2)c2c(O)cc(OC)cc2OC)cc1 (stereo not drawn)
